Sampled rows, rich in hits. Any-hit rate of the full collection: about 1.5%.
IDE inh – human IDE inhibitors in live cells, primary screen, fluorescence polarization, HEK cells, FAbetaB substrate | FAbetaB cleavage | AID 434962, 2010 | inhibition, % at 5.59 µM | hit rate 0.41% among 320,000;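 active = percent inhibition above the average of all tested compounds plus 3 SD, set per screening campaign, cut at about 16% in these data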;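 also: IDE supplied by intact live HEK cells; FP after avidin binding of uncleaved biotin substrate so inhibition keeps polarization high; 0% = DMSO wells and 100% = 60 µM reference IDE inhibitor Ii1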
Target sequence (P14735 whole entry, looked up): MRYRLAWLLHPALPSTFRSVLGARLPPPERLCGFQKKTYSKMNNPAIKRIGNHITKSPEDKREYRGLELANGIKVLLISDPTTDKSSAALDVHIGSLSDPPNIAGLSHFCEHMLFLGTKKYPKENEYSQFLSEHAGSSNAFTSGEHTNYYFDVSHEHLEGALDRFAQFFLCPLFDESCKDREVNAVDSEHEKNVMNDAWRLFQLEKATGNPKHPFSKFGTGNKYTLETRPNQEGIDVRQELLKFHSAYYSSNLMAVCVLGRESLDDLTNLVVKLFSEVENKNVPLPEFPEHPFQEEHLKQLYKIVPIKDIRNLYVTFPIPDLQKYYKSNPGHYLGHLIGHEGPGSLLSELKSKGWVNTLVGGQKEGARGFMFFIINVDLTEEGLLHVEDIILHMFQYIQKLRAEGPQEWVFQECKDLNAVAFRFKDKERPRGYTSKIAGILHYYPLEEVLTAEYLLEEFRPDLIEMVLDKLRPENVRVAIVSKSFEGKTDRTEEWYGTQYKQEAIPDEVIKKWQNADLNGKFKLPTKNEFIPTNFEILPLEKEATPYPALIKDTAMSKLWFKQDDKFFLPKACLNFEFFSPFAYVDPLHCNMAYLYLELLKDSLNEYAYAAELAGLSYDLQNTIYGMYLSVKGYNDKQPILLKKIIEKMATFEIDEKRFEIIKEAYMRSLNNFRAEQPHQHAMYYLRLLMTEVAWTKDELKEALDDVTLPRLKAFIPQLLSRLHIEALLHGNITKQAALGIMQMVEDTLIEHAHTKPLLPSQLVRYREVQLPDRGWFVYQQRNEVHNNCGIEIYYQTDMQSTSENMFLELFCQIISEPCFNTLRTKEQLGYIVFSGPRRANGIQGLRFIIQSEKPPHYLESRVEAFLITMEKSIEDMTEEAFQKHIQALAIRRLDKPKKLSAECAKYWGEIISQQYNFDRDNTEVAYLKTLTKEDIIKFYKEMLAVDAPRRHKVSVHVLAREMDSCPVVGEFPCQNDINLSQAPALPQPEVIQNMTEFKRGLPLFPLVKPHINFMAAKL
IDE cell activ – human IDE activators in live cells, primary screen, fluorescence polarization, HEK cells, FAbeta-B substrate | FAbeta-B cleavage; 0% vehicle, 100% cell-free pure enzyme wells | activation, % at 5.96 µM | hit rate 0.073% among 340,000 | AID 493087, 2011;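 active = activation above the mean of all tested compounds plus 3 SD, set per screening campaign, cut at about 17% in these data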
RTF Ca sens act – cardiac RTF calcium sensitivity activators, primary screen, biochemical, IANBD-TnC fluorescence, EC20 calcium. Troponin I, cardiac muscle (Homo sapiens) + Troponin T, cardiac muscle (Homo sapiens) + …. IANBD-labeled TnC RTF fluorescence at EC20 calcium; 0% EC20 calcium, 100% full calcium. activation, % at 7.2 µM. hit rate 0.24% among 340,000;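 active = activation above the mean over all tested compounds plus 3 SD, cut at about 30% in these data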;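 also: rise in fluorescence read as greater calcium sensitivity of cardiac thin filaments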
CRFBP-R2 agonist – agonists of CRF-BP/CRF-R2 complex, primary screen, cell-based, HEK293, calcium dye fluorescence, uHTS; hit rate 0.46% among 350,000; CRF-binding protein / CRF receptor 2 complex (human); AID 588473, 2011; activation, % at 13.2 µM; calcium dye fluorescence (FLIPR); percent of saturating CRF peptide response;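 active = activation of at least 50%, plus an integration ratio under a set limit after plate pattern correction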;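 also: plate controls were neutral control wells without compound for no effect and CRF at EC100 for full effect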
TPT1 inhibitor – Candida albicans TPT1 enzyme inhibitors, primary screen, biochemical, fluorescence polarization | tRNA 2'-phosphotransferase TPT1 (Candida albicans SC5314) | recombinant caTPT1, FP RNA substrate dephosphorylation | inhibition, % at 5 µM | hit rate 0.81% among 300,000;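 active = inhibition above the mean of all tested compounds plus 3 SD, set per screening campaign, cut at about 24% in these data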;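 also: plate controls were DMSO alone for no effect and ferristatin control at 100 nM for full effect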
Cardiac RTF inh – cardiac RTF calcium sensitivity inhibitors, primary screen, biochemical, IANBD-TnC fluorescence, EC70 calcium; inhibition, % at 7.15 µM; Troponin I, cardiac muscle (Homo sapiens) + Troponin T, cardiac muscle (Homo sapiens) + …; AID 493244, 2011; hit rate 0.12% among 340,000; IANBD-labeled cardiac RTF, Ca2+ fluorescence;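 active = inhibition above the mean inhibition of all tested compounds plus 3 SD, cut at about 17% in these data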;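 also: assay run at fixed EC70 calcium of 1.6 mM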
caTPT1 confirm – Candida albicans TPT1 inhibitors, confirmation, biochemical, fluorescence polarization, triplicate; shares compounds with TPT1 inhibitor; recombinant caTPT1, RNase T1 coupled; inhibition, % at 5 µM; hit rate 74% among 2,400;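 active = inhibition above the primary screen limit, the mean inhibition of all tested compounds plus 3 SD, cut at about 25% in these data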
RNase T1 inh – RNase T1 inhibitors, counter-screen for TPT1 inhibitor project, biochemical, fluorescence polarization. inhibition, % at 5 µM. RNase T1 cleavage, 1536-well. shares compounds with TPT1 inhibitor. hit rate 83% among 2,400. AID 2153, 2009;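 active = inhibition above the solvent-only control well mean plus 3 SD, limit set per screening run, cut at about 23% in these data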;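 also: plate controls were DMSO wells with enzyme for no effect and wells without RNase T1 for full effect; inhibitors block cleavage so intact labeled substrate keeps polarization high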
An asterisk follows results filed as active; i = inactive; nt = no result given; + = active, no number.

SMILES | IDE inh | IDE cell activ | RTF Ca sens act | CRFBP-R2 agonist | TPT1 inhibitor | Cardiac RTF inh | caTPT1 confirm | RNase T1 inh
CCOC(=O)c1c(NC(=S)Nc2ccc(OCC)cc2)sc2c1CCN(C)C2 | 6 | -4 | 9 | 0 | 48* | -3 | 53* | 64*
CCOC(=O)c1c(NC(=O)CCS(=O)(=O)c2ccccc2)sc2c1CCN(C)C2 | 5 | -3 | 2 | 3 | 35* | -2 | 21 | 28*
CN(C)c1ccc(/C=C(\NC(=O)c2ccccc2)C(=O)NCc2ccncc2)cc1 | -1 | -1 | -4 | 0 | 9 | -9 | nt | nt
Cc1ccc(C)c(S(=O)(=O)N2CCCCC2CCNC(=O)C(=O)NCCc2ccco2)c1 (stereo not given) | 1 | 3 | 4 | -1 | 2 | 9 | nt | nt
O=C1NC(=Nc2ccccc2Cl)S/C1=C\c1cccc([N+](=O)[O-])c1O | 5 | 4 | -5 | -1 | 28* | 9 | 42* | 55*
COc1ccc(C)cc1NC(=O)CSc1nc(=O)n(CCCN2CCOCC2)c2c1CCCC2 | -4 | 2 | -6 | 0 | -1 | 9 | nt | nt
COc1ccc(C(=O)N2CCN(C(=O)C3COc4ccccc4O3)CC2)cc1 (stereo not given) | 8 | -7 | -1 | 1 | -2 | -1 | nt | nt
Cn1cnc([N+](=O)[O-])c1Oc1ccc2ccccc2c1 | 2 | 4 | 4 | -1 | 5 | 14 | nt | nt
O=C(N/N=C\c1c(O)ccc2ccccc12)c1cncc(Br)c1 | 11 | 47* | 29 | 167* | 136* | -46 | 151* | 138*
Cc1ccc2c(c1)=N/C(=N\c1[nH]c(O)c3ccccc13)N=2 | nt | nt | nt | -2 | nt | nt | nt | nt
CN(C)C(=O)CCc1ccc2c3c([nH]c2c1)[C@]1(C)[C@@H](C(=O)N2CCCCC2)C[C@H](CC(=O)NCCCn2ccnc2)C(=O)N1CC3 | nt | -1 | -2 | 1 | nt | 4 | nt | nt
Cc1ccc(NC(=O)c2cc(S(=O)(=O)N3CCOCC3)cn2C)cc1F | 0 | -3 | 10 | 2 | -3 | -13 | nt | nt
Cc1c(N=C2Nc3cccc4cccc2c34)c(=O)n(-c2ccccc2)n1C | -2 | -3 | 4 | 14 | 88* | -14 | 109* | 114*
COC(=O)c1sc2nc(CSc3nc4ccc(C)cc4[nH]3)[nH]c(=O)c2c1C | 1 | -1 | -3 | 0 | 38* | -5 | 33* | 45*
Cc1ccc(CS(=O)(=O)c2cn(CC(=O)N3CCOCC3)c3ccccc23)cc1 | -4 | 5 | -2 | -1 | -1 | 1 | nt | nt
C[C@H](CO)N1C[C@H](C)[C@@H](CN(C)Cc2ccc(C(=O)O)cc2)Oc2ncc(-c3ccc(C(=O)N(C)C)cc3)cc2C1=O | nt | nt | nt | -1 | nt | nt | nt | nt
CCC1S/C(=C(\C#N)C(N)=O)N(c2ccc(F)cc2)C1=O (stereo not given) | 5 | 0 | -1 | -1 | -2 | -5 | nt | nt
Cc1ccc(-n2c(SCC(=O)N(C)C3CCS(=O)(=O)C3)nc3ccccc3c2=O)c(C)c1 (stereo not given) | 2 | 1 | 1 | 0 | nt | -4 | nt | nt
CCN1c2ccccc2NC2C1C(C(C)=O)C(=O)N2c1ccc(Cl)cc1 (stereo not given) | -3 | -8 | 13 | 5 | 60* | -19 | 76* | 85*
Cn1c(N/N=C/c2cc3ccccc3nc2Cl)nc2ccccc21 | -1 | -8 | 11 | 3 | 69* | -9 | 10 | 19
O=C(OCC(=O)N1CCN(c2ccccc2)CC1)c1nc(Cl)ccc1Cl | 5 | -3 | 1 | 0 | 1 | -6 | nt | nt
CCN(C[C@H]1N[C@@](C)(C(=O)OC)[C@H]2C(=O)N(Cc3ccccc3)C(=O)[C@@H]12)C(=O)C1CCCCC1 | 3 | 1 | -4 | 1 | nt | 0 | nt | nt
CCCC(C(=O)O)N1C(=O)/C(=C/c2cccn2C)SC1=S (stereo not given) | 9 | -10 | 23 | 3 | 107* | -40 | 121* | 127*
CC(C)C(c1nnnn1C(C)(C)C)N1CCC(Cc2ccccc2)CC1 (stereo not given) | 0 | 4 | -1 | 1 | 10 | -2 | nt | nt
NNc1nc2c(-c3ccc(F)cc3)nnn2c2ccccc12 | 5 | -2 | 2 | -1 | 29* | -2 | 81* | 91*
SMILES | IDE inh | IDE cell activ | RTF Ca sens act | CRFBP-R2 agonist | TPT1 inhibitor | Cardiac RTF inh | caTPT1 confirm | RNase T1 inh
CN1CCc2c(sc3c2C(=O)NC(c2ccc(-c4cccc(Cl)c4)o2)N3)C1 (stereo not given) | 15 | -20 | 15 | 16 | 115* | -72 | 111* | 117*
COc1ccccc1NC(=O)CSc1nncn1-c1ccccc1 | 9 | 4 | -1 | 0 | 0 | -7 | nt | nt
CCN1CC2=C(OC(N)=C(C#N)C2c2cccs2)/C(=C\c2cccs2)C1 (stereo not given) | 9 | -1 | 7 | 8 | 26* | -11 | 14 | 21
CCN1C(=O)/C(=C/c2c(C)nn(C)c2C)SC1=S | 2 | -2 | 1 | 2 | 24* | -10 | 34* | 45*
Cc1ccc(NC(=O)c2ccc(NCCc3ccccc3)c([N+](=O)[O-])c2)cc1F | 2 | 0 | 8 | 2 | 59* | -30 | 108* | 113*
CC(C)NC(=O)C1CCN(C2CCN(C(=O)/C=C/c3cccs3)CC2)CC1 | 11 | 7 | -2 | -2 | 25* | 2 | 6 | 15
COC(=O)/C=C/C(=O)N1CCN(c2cccc(Cl)c2)CC1 | 1 | nt | nt | nt | 48* | nt | 3 | 8
COc1ccc(C2=NN(c3nc(-c4ccc(CNC(C)=O)cc4)cs3)C(c3ccco3)C2)cc1 (stereo not given) | -1 | -1 | 1 | 3 | 31* | -12 | 11 | 16
O=C(CSc1nc(-c2ccccc2)nc2c1CCCC2)N1CCOCC1 | 2 | 4 | 1 | 0 | 56* | 10 | 28* | 30*
O=[N+]([O-])c1ccc(COP(=O)(O)OCc2ccc([N+](=O)[O-])cc2)cc1 | 7 | nt | nt | -2 | -2 | nt | nt | nt
COc1ccc(NC(=O)c2noc(C(C)C)c2[N+](=O)[O-])cc1 | 0 | 2 | 3 | 1 | -1 | -10 | nt | nt
N#C/C(=C\c1coc2ccc(O)cc2c1=O)C(=O)Nc1nc2ccccc2s1 | 16 | -19 | 313* | 235* | 28* | i | 93* | 90*
COc1ccc2[nH]cc(C=O)c2c1 | -2 | 1 | -2 | -1 | -6 | -11 | nt | nt
